# Assay outcomes deposited in PubChem by National Center for Advancing Translational Sciences (NCATS).
# TrxR1 substrate: qHTS Assay for Substrates of Mammalian Selenoprotein Thioredoxin Reductase 1 (TrxR1): qHTS; Thioredoxin reductase 1, cytoplasmic (Rattus norvegicus), O89049; purified TrxR1 substrate turnover, NADPH consumption readout; Potency, µM (doses to about 114 µM), without a hit: at the highest dose activity change, negative = substrate turnover; hit rate 0.01% among 390,000; further: potency means the concentration at half of the fitted maximal effect; on the % scale 0 is the no-effect control and ±100 the full control effect; nearly all actives have a fitted effect of over 50% in size
# Target sequence (O89049 whole entry, looked up): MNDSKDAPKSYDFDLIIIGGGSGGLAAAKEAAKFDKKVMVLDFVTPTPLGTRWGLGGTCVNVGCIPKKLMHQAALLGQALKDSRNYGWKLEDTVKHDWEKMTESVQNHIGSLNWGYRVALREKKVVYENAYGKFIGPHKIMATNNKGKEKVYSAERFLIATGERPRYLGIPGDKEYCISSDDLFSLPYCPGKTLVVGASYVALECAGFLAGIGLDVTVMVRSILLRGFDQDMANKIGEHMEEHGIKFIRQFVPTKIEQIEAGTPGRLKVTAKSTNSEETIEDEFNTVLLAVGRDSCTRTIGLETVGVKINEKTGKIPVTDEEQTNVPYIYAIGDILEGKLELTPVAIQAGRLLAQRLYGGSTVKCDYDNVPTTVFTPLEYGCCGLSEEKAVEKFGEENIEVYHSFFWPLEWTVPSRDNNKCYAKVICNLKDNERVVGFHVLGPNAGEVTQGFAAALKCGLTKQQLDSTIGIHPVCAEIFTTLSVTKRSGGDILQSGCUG
#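 Rat TrxR1, dispensed at 90 nM, was prereduced with 400 uM NADPH (final) for 5 min at ~22 deg C, then incubated with compound 15 min before 400 uM selenite. A first-read NADPH fluorescence drop versus no-compound background flagged substrates.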
# rTrxR1 inhibitor: qHTS Assay for Inhibitors of Mammalian Selenoprotein Thioredoxin Reductase 1 (TrxR1): qHTS. recombinant rTrxR1, NADPH fluorescence consumption, selenite substrate. Potency, µM (titrated, usually from 114 µM), without a hit: top-dose activity change, negative = inhibition, usual class: inhibitors. hit rate 1% among 390,000. AID 588453, 2011; further: potency means the concentration at half of the fitted maximal effect; on the % scale 0 is the no-effect control and ±100 the full control effect; nearly all actives have a fitted effect of over 65% in size
#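 Rat TrxR1 (90 nM in the dispensed reagent) was pre-reduced with 400 uM NADPH for 5 min at room temperature, then incubated with compound for 15 min. After 400 uM selenite was added, NADPH fluorescence (Ex 340/Em 450 nm) was followed for 8 min.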
# Anesthetic bind: qHTS Assay for Identification of Novel General Anesthetics | apoferritin/1-aminoanthracene competitive binding, fluorescence | hit rate 0.074% among 350,000 | Potency, µM (doses to about 77.5 µM), without a hit: top-dose activity change, negative = displacement, most hits filed as inhibitors | Ferritin light chain (Equus caballus), P02791 | AID 485281, 2010; further: potency means the concentration at half of the fitted maximal effect; on the % scale 0 is the no-effect control and ±100 the full control effect; nearly all actives have a fitted effect of over 20% in size
#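 Read-out: endpoint 1-AMA fluorescence, excitation 380 nm and emission 535 nm, after compounds sit 10 min at room temperature with 10 uM horse-spleen apoferritin in 50% saturated 1-AMA/PBS. Values come from four-parameter Hill fits.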
# miR-21 act: qHTS Assay for Modulators of miRNAs and/orActivators of miR-21; HeLa miR-21 FLuc reporter, luciferase, 48 h; Potency, µM (series often up to 38.3 µM), inactives show at the top dose activity change, positive = activation, actives largely listed as activators; 340,000 tested, under 10 active;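 further: % of control where 0% means no effect; miR-21 action dims this reporter so a rising signal means less miR-21 action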
#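 HeLa miR-21-FLuc reporter line, endogenous miR-21; 2000 cells/well in DMEM/10% FBS; compound titration up to ~40uM final, 48 h, 37 degree Celsius; luciferase detection reagent, 15 min lysis, CCD luminescence.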
# ClpP mod: qHTS Assay for Activators of ClpP. purified B. subtilis ClpP, FRET peptide cleavage, 20 min. hit rate 1.9% among 340,000. ATP-dependent Clp protease proteolytic subunit (Bacillus subtilis (strain 168)), P80244. AID 651965, 2013. Potency, µM (titrated, usually from 57.5 µM), without a hit: at the top dose activity change, negative = active; active means well fitted falling curve with a large enough effect; inconclusive means small, poorly fitted or top-dose-only effect; inactive means no such curve, though single readings can be large or run the other way; further: potency means the concentration at half of the fitted maximal effect; the source files actives as falling curves though it sought activators and does not explain the sign; nearly all actives have a fitted effect of over 65% in size
#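 Purified B. subtilis ClpP, 10 microg/mL final in Tris/HCl pH8 with KCl, BSA, glycerol and Tween-20, cleaved an Abz/nitrotyrosine-quenched decapeptide. Fluorescence (ex 320, em 430) was read at 0 and 20 min at room temperature. Delta was normalized to 5.8 microM ADEP and DMSO/no-enzyme controls.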
# * = called active by the depositor; ? = inconclusive; . = no result given; [ ] = another dose, or the depositor's remark. Sampled rows, rich in hits. Any-hit rate of the full collection: about 2.5%. Unless noted, the call rests on the fitted dose curve; in most records, active means well fitted curve in the direction sought with a large enough effect; inconclusive means small, poorly fitted or top-dose-only effect, or another doubt; inactive means no such curve, though single readings can be large; an effect the other way counts as inactive or inconclusive.
SMILES,TrxR1 substrate,rTrxR1 inhibitor,Anesthetic bind,miR-21 act,ClpP mod
COC(=O)c1ccc(C2=NOC(C)(c3sc(-c4ccc(Cl)cc4)nc3C)C2)cc1 (stereo not drawn),1%,17%,-9%,-4%,25µM*
CCCn1cc2c(c1-c1ccc(C)cc1)c(=O)n(C)c(=O)n2C,7%,19%,-5%,-27%,.
Cc1ccc(C)c(CN2C(=O)c3ccccc3S(=O)c3ccc(C(=O)N4CCCCC4)cc32)c1 (stereo not drawn),4%,42%,1%,10%,0%
Cc1ccccc1NC(=O)CN1C(=O)NC(C)(c2ccc3c(c2)OCO3)C1=O (stereo not drawn),-3%,0%,?,-2%,16µM*
C=CCn1c(SCC(=O)NCc2ccco2)nc2ccccc2c1=O,0%[57.1 µM],-2%[57.1 µM],-6%,4%,.
Cc1ccc(C(=O)Nc2ccc3nc(SCC(=O)N4CCCc5ccccc54)sc3c2)cc1,3%,38%,12%,8%,20µM*
O=C(CN(c1ccc2c(c1)OCCO2)S(=O)(=O)c1ccccc1)N1CCN(Cc2ccccc2)CC1,6%[57.1 µM],4%[57.1 µM],0%,0%,32µM*
Cn1c(C(=O)Nc2cccc(Cl)c2)cc2c(=O)n(C)c3ccccc3c21,9%,29%,-6%,2%,-10%
COc1ccc(-n2nc3ccc(NS(C)(=O)=O)cc3n2)cc1Cl,18%[57.1 µM],1%[57.1 µM],8%,-46%,28µM*
O=C(CCC(=O)N1CC2CCCN2c2ccccc21)NCc1ccccc1F (stereo not drawn),5%[57.1 µM],15%[57.1 µM],30%,-3%,-8%
COC(=O)C1=CN(C)C=C(C(=O)OC)C1c1ccccc1Cl,577%,?,509%,-5%,78%
Cc1ccccc1NC(=O)COC(=O)c1ccccc1OCC(=O)Nc1ccc(Br)cc1,-3%,3%,.,.,-2%
CCCc1cc(=O)[nH]c(SCC(=O)c2cc(C)n(C)c2C)n1,7%,11%,-7%,-10%,-3%
Cc1nc2ccc(S(=O)(=O)N(CC(=O)Nc3ccc(F)cc3F)Cc3ccccc3)cc2s1,2%[57.1 µM],8%[57.1 µM],-4%,2%,-1%
O=C(NCc1ccccc1Br)C1CCCN(C(=O)N2CCOc3ccccc32)C1 (stereo not drawn),-5%,7%,7%,-1%,-3%
CCOc1cc(C(=O)NCCc2csc(-c3ccc(C)cc3)n2)cc(OCC)c1OCC,-3%[57.1 µM],3%[57.1 µM],2%,13%,7%
COc1ccc(Cc2nc(C(=O)Nc3ccccc3)cs2)cc1,5%[11.4 µM],21%[11.4 µM],-18%,-21%,32µM*
CCc1ccc(-n2nc(CO)c(C(=O)NCCc3ccccc3)n2)cc1,20%,24%,4%,-2%,?
CCOc1ccc(NC(=O)c2nc(S(=O)(=O)Cc3ccccc3C)ncc2Cl)cc1,-3%,14µM*,.,.,-7%
COc1ccc2nc(-c3ccccc3)nc(SC)c2c1,4%,16%,.,.,22µM*
CCOC(=O)C1=C(COC(=O)c2ccc([N+](=O)[O-])o2)NC(=O)NC1C (stereo not drawn),-2%,28µM*,.,.,2%
Cc1ccc(-c2nc3ccccn3c2C=O)cc1,-8%,8%,-9%,-47%,-7%
O=C(Cn1c(=O)n(Cc2ccc(Cl)cc2)c(=O)c2cccnc21)Nc1ccccc1C(F)(F)F,-1%,20%,3%,0%,-1%
COC(=O)C1=C(O)/C(=C\c2cc(C)n(-c3ccc(F)cc3)c2C)N=C1C,-9%[57.1 µM],18µM*,-3%,2%,.
O=C(OCn1ncc(Cl)c(Cl)c1=O)c1ccc(C(F)(F)F)cc1,-7%,18µM*,-10%,2%,-5%
Cc1ccc2[nH]c(=O)c(C(c3nnnn3CC3CCCO3)N3CCc4ccccc4C3)cc2c1 (stereo not drawn),9%,?,-19%,-6%,-19%
